# Measured values as given in PubChem BioAssay (NCATS).
# Results filed as inconclusive are left out. Activity calls are given as the source filed them. Unless noted, calls come from the whole dose curve.
# Experiments:
# [1] = Primary qHTS to identify inhibitors of SARS-CoV-2 cell entry (AID 1645846); details: SARS-CoV-2 pseudovirus cell entry assay, luminescence; activity change, negative = inhibition: at 57.1 µM (top of the series) unless noted; note: nearly all actives have a fitted effect of over 45% in size; note: potency is the fitted concentration of half-maximal effect
# Method in brief: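 Luminescence readout (Bright-Glo luciferase) 48 h after pseudoparticle addition. HEK293-ACE2 cells, 1500/well; compound pre-incubation 1 h; Normalized to spike PP and bald PP.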
# [2] = target: Alpha-galactosidase (Coffea arabica) (UniProt Q42656); assay: Counterscreen for Glucocerebrosidase Inhibitors: qHTS Assay for Coffee Bean alpha-Galactosidase at pH 4.5 (AID 957; active = well fitted curve in the direction sought with a large enough effect; an effect the other way counts as inactive or inconclusive;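 note: plate controls were enzyme alone for no effect and no enzyme for full effect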)
# Method in brief: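 AC50 values derive from Hill-equation modeling of concentration-response data, normalized to no-enzyme and full-activity controls. The pH 4.5 citrate assay used 2 nM coffee bean enzyme and 80 uM fluorogenic substrate for 20 min.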
# [3] = target: Alpha-galactosidase (Coffea arabica) (UniProt Q42656); assay: Counterscreen for Glucocerebrosidase Inhibitors: qHTS Assay for Coffee Bean alpha-Galactosidase at pH 5.9 (AID 998; active = well fitted curve in the direction sought with a large enough effect; an effect the other way counts as inactive or inconclusive;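 note: plate controls were uninhibited enzyme for no effect and no-enzyme basal signal for full effect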)
# Method in brief: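 Green coffee bean enzyme (2 nM final) was incubated with compounds (0.7 nM–77 uM) and 4-methylumbelliferyl alpha-D-galactopyranoside (80 uM) in citrate buffer pH 5.9, 20 min at room temperature. High-pH stop; fluorescence 365/440 nm; AC50 from Hill fits.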
# [4] = Validation screen for inhibitors of Lassa infection (AID 463096); note: % is set by controls: 0 for no effect and ±100 for the full control effect
# Sequence of Alpha-galactosidase (Coffea arabica) (Q42656 whole entry, looked up): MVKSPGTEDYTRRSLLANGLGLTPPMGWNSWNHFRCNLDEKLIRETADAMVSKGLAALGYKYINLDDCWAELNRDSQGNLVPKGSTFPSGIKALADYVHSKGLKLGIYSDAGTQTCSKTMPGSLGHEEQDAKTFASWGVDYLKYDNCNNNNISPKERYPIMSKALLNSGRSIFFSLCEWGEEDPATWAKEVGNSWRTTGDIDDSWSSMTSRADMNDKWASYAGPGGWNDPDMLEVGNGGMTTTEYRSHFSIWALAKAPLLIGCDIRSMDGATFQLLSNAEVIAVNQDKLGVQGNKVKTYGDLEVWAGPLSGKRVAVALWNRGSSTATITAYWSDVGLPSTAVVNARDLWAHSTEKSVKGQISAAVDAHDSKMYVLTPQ
smiles,measurement,setting,value
FC(F)(F)c1ccc(/C=C/c2nc(COc3ccc(CCCCn4ccnn4)cc3)co2)cc1,"activity change, negative = inhibition",[1],-95.9%
COc1cc2c(cc1OC)CN(CCc1ccc(-n3nnc(-c4cc(OC)c(OC)cc4NC(=O)c4cc(=O)c5ccccc5o4)n3)cc1)CC2,"activity change, negative = inhibition",[1],3.34% [at 0.702 µM]
Nc1nccn2c(C3CCC(C(=O)O)CC3)nc(-c3cc4cccc(Cl)c4[nH]3)c12 (stereo unspecified),"activity change, negative = inhibition",[1],-18%
COc1cc2c(Nc3ccc(Cl)c(Cl)c3F)ncnc2cc1OCC1C[C@@H]2CN(C)C[C@@H]2C1 (stereo partly specified),Potency,[1],15.8 µM (active)
CCC[C@H](N[C@H]1CCc2cc(F)cc(F)c2C1)C(=O)Nc1cn(C(C)(C)CNCC(C)(C)C)cn1,Potency,[1],31.6 µM (active)
CCOC(=N)c1nc2ccc3ncnc(Nc4cc(F)c(F)cc4Cl)c3c2s1,"activity change, negative = inhibition",[1],-20.9%
COc1cc(C(=O)NC2CCN(C)CC2)c(F)cc1Nc1ncc2c(n1)N(C1CCCC1)CC(F)(F)C(=O)N2C,"activity change, negative = inhibition",[1],-99.3%
CNCCn1c(=O)c2cc(OC)c(OC)cc2c2cnc3cc4c(cc3c21)OCO4,"activity change, negative = inhibition",[1],-98.1% [at 11.3 µM]
CC(=O)c1cnc2ccc(-c3cc(Cl)c(O)c(Cl)c3)nc2c1NC1CCC(CN(C)C)CC1 (stereo unspecified),"activity change, negative = inhibition",[1],-98.1% [at 11.3 µM]
O=C(O)C[C@H]1CCc2c1[nH]c1ccc(OCc3ccc(C4CCCC4)c(C(F)(F)F)c3)cc21,"activity change, negative = inhibition",[1],-95.5%
COc1cc(OCc2cccc(-c3ccccc3)c2C)cc(OC)c1CN1CCCC[C@H]1C(=O)O,"activity change, negative = inhibition",[1],-88.4%
Fc1ccc2[nH]ccc2c1-c1nc(N2CCOCC2)c2sc(CN3CCN(CC4CC4)CC3)cc2n1,Potency,[1],31.6 µM (active)
CN(C)C/C=C/C(=O)Nc1ccc(C(=O)Nc2cccc(Nc3ncc(Cl)c(-c4c[nH]c5ccccc45)n3)c2)cc1,Potency,[1],1 µM (active)
COc1ccc(S(=O)(=O)Nc2cc(-c3csc(C#N)c3)ccc2C)cc1,"activity change, negative = inhibition",[1],-92%
Cc1nc([C@](C)(O)CO)sc1-c1cnc(N)c(O[C@H](C)c2cc(F)ccc2-n2nccn2)c1,Potency,[1],22.4 µM (active)
COc1cc(N2CCN(C(C)=O)CC2)ccc1Nc1ncc(Cl)c(Nc2ccc(N3CCN(C(C)=O)CC3)cc2OC)n1,"activity change, negative = inhibition",[1],-12.2%
Cc1nc(NC(=O)N2CCCC2C(N)=O)sc1-c1ccnc(C(C)(C)C(F)(F)F)c1 (stereo unspecified),"activity change, negative = inhibition",[1],-29.8%
CN1CCN(c2ccc(OC(F)(F)F)c(Nc3ncc4c(n3)-c3c(c(C(N)=O)nn3CCO)CC4)c2)CC1,"activity change, negative = inhibition",[1],-77.5%
CC(C)=CCC/C(C)=C/CC/C(C)=C/CSc1ccccc1C(=O)O,outcome,[2],inactive
same,outcome,[3],inactive
same,Potency,[4],inactive
